Hits are enriched below; roughly 8% of the tested compounds scored in any of these assays.
HCMV inh – qHTS Assay for inhibitors of the human cytomegalovirus (HCMV). HFF cells, HCMV-luciferase reporter, 72 h; hits give low values. activity change, negative = inhibition, % at 57.5 µM. 4.5% of 410,000 active; in the data active = activity change below about -60%; inconclusive = no clear call, values can overlap the other calls; inactive = above about -39%; also: % is scaled to controls: 0 for no effect and ±100 for the full control effect
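Two compound doses tested in HFFs infected with HCMV-luciferase, MOI 1 PFU/cell, 72 h at 37C. Lysate luminescence read with OneGlo; data normalized against buffer-only and 10uM Salinomycin inhibitor controls.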
LASV entry inh – qHTS for Inhibitors of binding or entry into cells for Lassa Virus | Potency, µM (doses to about 37.9 µM), for inactives: at the top dose activity change, negative = inhibition, hits mostly inhibitors | AID 540256, 2011 | 1.2% of 300,000 active | Lassa virus pseudotype entry inhibition, cell reporter; calls by dose curve; tested in HEK293 cells; also: potency is read from the fitted curve at half-maximal effect; % is scaled to controls: 0 for no effect and ±100 for the full control effect; nearly all actives have a fitted effect of over 50% in size
MARV entry inh – qHTS for inhibitors of binding or entry into cells for Marburg Virus | Marburg virus pseudotyped entry inhibition, cell reporter | Potency, µM (highest dose often 37.8 µM), inactives show at the highest dose activity change, negative = inhibition, actives largely listed as inhibitors | 1.8% of 300,000 active; calls by dose curve; tested in HEK293 cells; also: potency is read from the fitted curve at half-maximal effect; % is scaled to controls: 0 for no effect and ±100 for the full control effect
FMDV antiviral – High Throughput Screening for Foot and Mouth Disease Virus Antivirals; FMDV antiviral cell-based qHTS; Potency, µM (highest dose often 57.9 µM), for the others: top-dose activity change, negative = inhibition, most hits filed as inhibitors; 1.2% of 410,000 active; AID 1159524, 2015; calls by dose curve; tested in HEK293T cells; also: read-out not given here; potency is read from the fitted curve at half-maximal effect; % is scaled to controls: 0 for no effect and ±100 for the full control effect; nearly all actives have a fitted effect of over 45% in size
HCV inhibitor – qHTS Assay for Inhibitors of Hepatitis C Virus (HCV); Potency, µM (top dose mostly 41.8 µM), for the others: at the highest dose activity change, negative = inhibition, hits mostly inhibitors; 3.4% of 340,000 active; Huh7.5.1 HCVcc-Cre infection, luciferase reporter, 44 h; active = well fitted inhibition curve with a large enough effect; inconclusive = small, poorly fitted or top-dose-only effect, or another doubt; inactive = no such curve, though single readings can be large or run the other way; also: potency is read from the fitted curve at half-maximal effect; % is scaled to controls: 0 for no effect and ±100 for the full control effect
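After 44 h co-culture of compound, cells and HCVcc-Cre (~0.5 moi), substrate is added for 15 min at room temperature and luciferase measured over 15 sec. Cells were seeded at 1,000/well and pre-cultured 4 h.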
SARS PLP yeast – qHTS of Yeast-based Assay for SARS-CoV PLP. Potency, µM (top dose mostly 32.9 µM), for the others: top-dose activity, positive = growth rescue, hits mostly activators. 0.19% of 330,000 active. AID 485353, 2010. S. cerevisiae expressing SARS-CoV PLpro, growth rescue; calls by dose curve; also: potency is read from the fitted curve at half-maximal effect; 0% is about no effect; nearly all actives have a fitted effect of over 55% in size
* marks the source's active call; other numbers are inactive results; [ ] = another dose, or the depositor's remark.

Screening CN(C)S(=O)(=O)Oc1cccc(C(=O)Nc2ccc(Cl)c(Cl)c2)c1 returned HCMV inh inconclusive, LASV entry inh inconclusive, MARV entry inh -25%, FMDV antiviral 2%, HCV inhibitor inconclusive and SARS PLP yeast -17%.
Cc1cc(N)c2cc(NC(=O)Nc3ccc4nc(C)cc(N)c4c3)ccc2n1 was read as HCMV inh -99*.
Screening Cc1cc(C)cc(Oc2ccc(N)cc2)c1 returned HCMV inh 32, LASV entry inh inconclusive, MARV entry inh -13%, FMDV antiviral 8%, HCV inhibitor 2µM* and SARS PLP yeast 6%.
CCc1ccc(C(=O)c2cn(CC(=O)Nc3cc(OC)cc(OC)c3)c3ccc(CC)cc3c2=O)cc1 was read as HCMV inh -16, LASV entry inh 4%[46.1 µM], MARV entry inh -16%[46.1 µM] and FMDV antiviral -16%.
`COc1cc(CC(=O)OCC(=O)c2ccc3c(c2)OCCO3)cc(OC)c1OC` gave HCMV inh -71*, LASV entry inh inconclusive, MARV entry inh inconclusive, FMDV antiviral -12%, HCV inhibitor inconclusive and SARS PLP yeast 3%.
For COc1ccc(-c2csc3ncnc(Nc4ccc(O)cc4)c23)cc1 the results were HCMV inh inconclusive, FMDV antiviral -27%, HCV inhibitor inconclusive and SARS PLP yeast 0%.
For CCCCn1nnnc1C(CCc1ccccc1)N1CCC(n2c(=O)[nH]c3ccccc32)CC1 (stereo not given) the results were HCMV inh -101* and FMDV antiviral 20µM*.
`NNc1nc(C(F)(F)F)nc2ccccc12` gave HCMV inh 22, LASV entry inh -17%, MARV entry inh 1%[46.1 µM], FMDV antiviral -1%, HCV inhibitor 11% and SARS PLP yeast -2%.
`CC(=O)Nc1ccccc1NC(=O)C/C(C)=N/NC(=O)c1ccncc1` gave HCMV inh -89*, LASV entry inh 11%, MARV entry inh -3%, FMDV antiviral -17%, HCV inhibitor 24% and SARS PLP yeast 1%.
Screening Cc1ccc(CNC(=O)NC2COc3ccccc3C2)cc1 (stereo not given) returned HCMV inh 18, LASV entry inh -17%[46.1 µM] and FMDV antiviral -10%.
`CCC1=Nc2cc(C(=O)NC3CCCC3)ccc2Sc2ccc(Cl)cc21` gave HCMV inh -71*, LASV entry inh inconclusive, MARV entry inh inconclusive and FMDV antiviral -23%.
Screening Cc1ccc(N(CCC#N)C(=O)CCl)cc1C returned HCMV inh -100*, LASV entry inh 7.9µM*, MARV entry inh 7.1µM*, FMDV antiviral 28µM*, HCV inhibitor 10µM* and SARS PLP yeast -3%.
`COc1cc2c(C(=O)N3CCN(c4ccccc4C)CC3)c(C)oc2cc1Br` gave HCMV inh -37, LASV entry inh -3%, MARV entry inh -4%, FMDV antiviral inconclusive, HCV inhibitor 11µM* and SARS PLP yeast -3%.
`O=C(Nc1nc2ccccc2s1)c1cc(-c2ccccc2)nn1-c1ccccc1` gave HCMV inh -75*, LASV entry inh inconclusive, MARV entry inh inconclusive, FMDV antiviral -24%, HCV inhibitor inconclusive and SARS PLP yeast -36%.
Screening Cc1ccc(-n2nc(C)c3c(C(=O)NCc4ccc(F)cc4)cc(C)nc32)cc1 returned HCMV inh 4, LASV entry inh inconclusive and FMDV antiviral -7%.
For Cc1ccc2c(c1)c1c(c(=O)n(-c3cccc(Cl)c3)c(=O)n1C)n2C the results were HCMV inh 34, LASV entry inh 3%[46.1 µM] and FMDV antiviral -3%.
Screening O=c1c2cccnc2n(Cc2ccc(Cl)cc2)c(=O)n1Cc1ccc(F)cc1 returned HCMV inh 2, MARV entry inh inconclusive and FMDV antiviral -23%.
For Oc1ccc(Br)cc1-c1nc2cnccn2c1NC1CCCCC1 the results were HCMV inh inconclusive, LASV entry inh 4%, MARV entry inh inconclusive, HCV inhibitor inconclusive and SARS PLP yeast -27%.
CCCCCCCN1N=C(C)C(C(=O)c2ccccc2)C1=O (stereo not given) was read as HCMV inh 39, LASV entry inh -19%, MARV entry inh inconclusive, FMDV antiviral -22%, HCV inhibitor 8% and SARS PLP yeast 10µM*.
For Cn1c2ccccc2c2cc(/C=N/NC(=O)c3ccc(N)cc3)ccc21 the results were HCMV inh 1, LASV entry inh inconclusive, MARV entry inh inconclusive, FMDV antiviral -20%, HCV inhibitor 11µM* and SARS PLP yeast 0%.
`CC(=O)NC1CCCN(O)C(=O)/C=C(\C)CCOC(=O)C(NC(C)=O)CCCN(O)C(=O)/C=C(\C)CCOC(=O)C(NC(C)=O)CCCN(O)C(=O)/C=C(\C)CCOC1=O` (stereo not given) gave FMDV antiviral 20µM*, HCV inhibitor -23% and SARS PLP yeast 2%.
For O=C(CCS(=O)(=O)c1ccc(Cl)cc1)Nc1ccccc1Br the results were HCMV inh -98*, LASV entry inh 17%, MARV entry inh -5%[46.1 µM], FMDV antiviral -4%, HCV inhibitor 3% and SARS PLP yeast -1%.
`COCCn1cc(C(=S)N2CCCCC2)c2ccccc21` gave HCMV inh 16, LASV entry inh -1%, MARV entry inh 8%[46.1 µM], FMDV antiviral 37%, HCV inhibitor -8% and SARS PLP yeast 2%.
`O=C(N/N=C/c1ccc([N+](=O)[O-])o1)c1ccncc1` gave HCMV inh -31, LASV entry inh inconclusive, MARV entry inh -23%[46.1 µM], FMDV antiviral -5%, HCV inhibitor inconclusive and SARS PLP yeast 3%.
`Cc1cc(=O)[nH]c(N2CCOCC2)n1` gave HCMV inh -20, LASV entry inh 16%, MARV entry inh 2%[46.1 µM], FMDV antiviral -6%, HCV inhibitor 5% and SARS PLP yeast 0%.
`Cc1cc(C)c(S(=O)(=O)Nc2ccccc2C(=O)OCC(=O)NCc2ccccc2)c(C)c1` gave HCMV inh inconclusive, LASV entry inh 10µM*, MARV entry inh inconclusive, FMDV antiviral 0%, HCV inhibitor 2% and SARS PLP yeast 1%.
Screening Cc1ccc(S(=O)(=O)N2C[C@@H](C)[C@]3(C2)[C@H](O)[C@H](OC(=O)Nc2cccs2)C[C@H]2C(=O)N(c4ccccc4)C(=O)[C@H]23)cc1 returned HCMV inh -104* and FMDV antiviral inconclusive.
Screening COc1ccc(CCNC(=O)c2cc(C(=O)c3cc(Cl)ccc3O)cn(CCc3ccc(OC)cc3)c2=O)cc1 returned HCMV inh -39, LASV entry inh inconclusive, MARV entry inh inconclusive, FMDV antiviral -4%, HCV inhibitor inconclusive and SARS PLP yeast -22%.
